Compound activity deposited in PubChem by National Center for Advancing Translational Sciences (NCATS).
In the library only some 14% were active in any assay of this set; here they are far more common.
HCV inh – blocks hepatitis C virus. Huh7.5.1 HCVcc-Cre infection, luciferase reporter, 44 h. Potency, µM (titrated, usually from 41.8 µM), without a hit: at the highest dose activity change, negative = inhibition, usual class: inhibitors. 340,000 compounds, 3.4% hits. AID 651820; further: potency means the concentration at half of the fitted maximal effect
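Infectious HCVcc-Cre (~0.5 moi) was added to cells just after compound, with cells seeded 4 h earlier at 1,000 per well. Luciferase activity after 44 h culture reported infection; substrate was incubated 15 min at room temperature before reading.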
Pf growth 48h – P. falciparum growth inhibition at 48 hours (one generation); AID 504832; P. falciparum luciferase growth in erythrocytes, 48 h; 310,000 compounds, 5.9% hits; Potency, µM (series often up to 28.7 µM), without a hit: at the highest dose activity change, negative = inhibition, hits mostly inhibitors; further: potency means the concentration at half of the fitted maximal effect
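Growth was read as firefly luciferase luminescence after a 48 h, 37 C, 5% CO2 exposure of compounds to reporter-bearing P. falciparum cultures (0.1% parasitemia, 2% hematocrit final) in Albumax-supplemented RPMI 1640.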
MARV entry inh – Marburg virus entry inhibition. Marburg virus pseudotyped entry inhibition, cell reporter. Potency, µM (series often up to 37.8 µM), without a hit: at the highest dose activity change, negative = inhibition, actives largely listed as inhibitors. 300,000 compounds, 1.8% hits. AID 540276; calls by dose curve; tested in HEK293 cells; further: potency means the concentration at half of the fitted maximal effect
HCMV antiviral – blocks human cytomegalovirus replication; activity change, negative = inhibition, % at 57.5 µM; 410,000 compounds, 4.5% hits; HFF cells, HCMV-luciferase reporter, 72 h; hits give low values; in the data active means activity change below about -60%; inconclusive means no clear call, values can overlap the other calls; inactive means above about -39%
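Two compound doses tested in HFFs infected with HCMV-luciferase, MOI 1 PFU/cell, 72 h at 37C. Lysate luminescence read with OneGlo; data normalized against buffer-only and 10uM Salinomycin inhibitor controls.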
Lassa entry inh – blocks Lassa virus binding to or entry into cells. Lassa virus pseudotype entry inhibition, cell reporter. Potency, µM (top dose mostly 37.9 µM), for inactives: at the top dose activity change, negative = inhibition, hits mostly inhibitors. 300,000 compounds, 1.2% hits. AID 540256; calls by dose curve; tested in HEK293 cells; further: potency means the concentration at half of the fitted maximal effect; nearly all actives have a fitted effect of over 50% in size
Pf growth 96h – P. falciparum growth inhibition at 96 hours; AID 504834; Potency, µM (series often up to 28.7 µM), without a hit: top-dose activity change, negative = inhibition, usual class: inhibitors; 320,000 compounds, 6.9% hits; P. falciparum luciferase reporter growth, 96 h; further: potency means the concentration at half of the fitted maximal effect
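Infected RBCs, 2% Hct / 0.05% parasitemia final; luciferase-reporter P. falciparum; cpd 96 h, 37 C, 5% CO2; luciferase detection reagent; luminescence.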
The depositor's hits bear a star; u = inconclusive; x = no result shown; [ ] = remark or other dose. Unless noted, the call rests on the fitted dose curve; in most records, active means well fitted inhibition curve with a large enough effect; inconclusive means small, poorly fitted or top-dose-only effect, or another doubt; inactive means no such curve, though single readings can be large or run the other way. On the % scale 0 is the no-effect control and ±100 the full control effect.

SMILES	HCV inh	Pf growth 48h	MARV entry inh	HCMV antiviral	Lassa entry inh	Pf growth 96h
CCO[C@H]1OC(C(=O)NCc2nc3ccccc3[nH]2)=C[C@@H](C)[C@@H]1CCCO	u	49%	x	-62*	x	47%
CC(C)(C)c1ccc2c(c1)C(=O)c1ccccc1C2=O	-2%	274%	u	-20	8.9µM*	355%
Clc1ccc(N/N=C/c2ccncc2)cc1Cl	u	2.3µM*	-6%	13	u	1.2µM*
Cc1cc(C)nc(NS(=O)(=O)c2ccc(NC(=O)C3(c4ccc([N+](=O)[O-])cc4)CCCC3)cc2)n1	22%	10%	u	-13	0%	9.3µM*
CCOc1ccc(NS(=O)(=O)c2cc(NC(=O)c3cccc(C)c3)ccc2Cl)cc1	11µM*	u	u	u	16µM*	u
COC(=O)C1=C(c2c(C)noc2C)C[C@@H]2CC[C@H]1N2C(=O)NC1CC1	0%	16%	x	-97*	x	29%
CC(=O)Nc1ccc(NS(=O)(=O)c2cc([N+](=O)[O-])ccc2C)cc1	-3%	4%	8%[46.1 µM]	-71*	-1%	-3%
Cc1c(C#N)c(NC(=O)CCl)n(Cc2cccs2)c1C	u	10µM*	x	-93*	x	3.3µM*
CCOc1cc(/C=N/NC(=O)N/N=C/c2ccc(O)c(OCC)c2)ccc1O	u	x	7.1µM*	25	u	x
Cc1nn(CC(N)=O)c(=O)c2ccccc12	3%	u	13%	-33	-3%	2.1µM*
COc1ccc(S(=O)(=O)Cc2ccc(C(=O)N3CCc4ccccc4C3)o2)cc1	0%	x	-1%	-26	x	-28%
CC(=O)Nc1nonc1-c1nnc(SCC(=O)Nc2cc(C)cc(C)c2)n1C	x	x	u	2	7%[46.1 µM]	x
Nc1nc(Br)c2ccccc2c1-c1ccccc1	6%	u	-12%[46.1 µM]	-38	6%	u
Cc1cc(C)nc(N2CCC(C(=O)N3CCN(c4cc(Cl)ccc4C)CC3)CC2)n1	13µM*	u	u	53	-11%	x
COC(=O)c1cccc(N2C(=O)C[C@](Sc3ccc(OC)cc3)(C(=O)N3CCN(c4ncccn4)CC3)[C@H]2c2ccc(OC)cc2)c1	x	x	x	-25	x	x
Oc1ccccc1-c1nc(NC2CCCC2)c2ccccc2n1	u	u	x	28	x	10%
O=c1c2ccccc2c(C=Nc2ccccc2O)c(O)n1-c1nccs1	u	13µM*	x	-37	x	u
COc1cccc(C(C(=O)NCc2ccccc2)N2CCN(C(=O)C3CCCO3)CC2)c1OC (centres undefined)	x	x	x	-21	x	x
Fc1cccc(Cl)c1Cn1nnc2c(N3CCC4(CC3)OCCO4)ncnc21	-24%	x	-1%[46.1 µM]	-18	5%	291%
CCCCCCCCCn1ccc(=N)cc1	0.04µM*	0.17µM*	u	-95*	u	u
COc1ccccc1Cc1c(-c2cccc(Br)c2)nc2ccc(Cl)cn12	x	x	x	47	x	x
O=C(c1ccc(COc2ccc(F)cc2)o1)n1cc(Br)cn1	14%	27%	6%	77	3%	13%
CC1COc2c(N3CCN(C)CC3)c(F)cc3c(=O)c(C(=O)O)cn1c23 (centres undefined)	9%	x	21%	-20	10%	x
COc1cccc(CC2(CO)CCCN(Cc3ccc(CO)o3)C2)c1 (centres undefined)	9%	11%	-24%[46.1 µM]	-35	-9%[46.1 µM]	u
COc1cccc(NC(=O)CN(C)CC(=O)Nc2cccc(C(F)(F)F)c2)c1	-20%	-24%	u	-13	u	-14%
SMILES	HCV inh	Pf growth 48h	MARV entry inh	HCMV antiviral	Lassa entry inh	Pf growth 96h
Cc1cc2ccccc2c(=O)n1CC(=O)NCC(=O)N1CCCC1	22%	4%	17%	7	14%	12µM*
C=CCC[C@@H](Cc1ccc(F)cc1)C(=O)OCCNC(=O)[C@@H](CC=C)CC(=O)N(CCO)Cc1ccccc1	10µM*	x	x	-1	x	x
O=S(=O)(NCC(c1ccc2c(c1)OCO2)N1CCN(c2ccccc2)CC1)c1ccccc1 (centres undefined)	-6%	7.4µM*	u	-6	u	u
c1ccc(-c2c[n+]3c(n2-c2ccccc2)CCC3)cc1	u	0.83µM*	x	-37	x	u
COc1ccc(CCNC(=O)c2csc3c2CCCC3)cc1OC	-21%	-2%	u	-34	-8%[46.1 µM]	-5%
Cc1cccc(OCCNc2cc(N3CCN(C)CC3)ccc2[N+](=O)[O-])c1	u	1%	u	2	u	5%
Cc1ccc(C(=O)N2CCCC(c3nc4c(nnn4Cc4ccccc4)c(=O)[nH]3)C2)cc1 (centres undefined)	17%	10µM*	18%	13	-17%	x
CCN(CC)S(=O)(=O)c1ccc(C(=O)NCC2CCCCC2)cc1	5%	-14%	0%[46.1 µM]	-3	7.1µM*	u
COCc1ccc(CN2CCC(n3nccc3NC(=O)c3ccc4c(c3)OCO4)CC2)o1	x	x	x	-31	x	x
O=C(CSc1ncnc2scc(-c3ccccc3)c12)N1CCN(c2ccccc2F)CC1	u	-4%	u	u	u	u
COc1ccccc1OCC(=O)NCC(c1ccc(Cl)cc1)N1CCCCC1 (centres undefined)	x	x	u	-5	-15%[46.1 µM]	x
Cc1ccc(S(=O)(=O)NCc2ccccc2)cc1C(=O)N1CCCC(C(F)(F)F)C1 (centres undefined)	-9%	u	u	u	-17%	-3%
COC(=O)c1cc2c(ccn2-c2ccc(F)cc2)n1C(C)C	-30%	u	11%	-1	0%	-22%
COc1ccc(C(C)=O)cc1CSc1nnc(-c2ccncc2)o1	-30%	u	x	-2	x	4.1µM*
NS(=O)(=O)c1ccc(CCNCc2ccccc2OCc2ccc(F)cc2)cc1	u	0%[0.00184 µM]	u	-67*	u	u
O=[N+]([O-])c1ccc(Cl)cc1CNc1ccc(F)c(F)c1	-8%	3%	16%	24	-1%	8.3µM*
CCOc1ccc(CNCCc2ccc(S(N)(=O)=O)cc2)cc1	-28%	-13%	u	-1	-10%	92%
C(=Cc1nc2ccccc2o1)c1ccc2c(c1)OCO2	x	x	x	-22	x	x
COc1ccc(S(=O)(=O)N2CCCCCC2)cc1C(=O)N1CCN(c2ccc(F)cc2)CC1	-29%	x	x	0	x	x
CC(C)Cn1c(CN2CCN(C(=O)c3ccco3)CC2)nc2c1c(=O)n(C)c(=O)n2C	12%	4%	2%[46.1 µM]	40	16%	69%
O=S(=O)(c1ccccc1)N1CCN(C2CCN(Cc3ccccc3)CC2)CC1	u	0.1µM*	-7%	-23	-4%	0%
O=[N+]([O-])c1cccc(/C=N/Nc2cc(Cl)nc(-c3ccccc3)n2)c1	u	u	-3%[46.1 µM]	-14	10µM*	u
CCOc1ccc(NS(=O)(=O)c2cc(C(=O)N3CCCC3)ccc2Cl)cc1	u	u	-2%	-20	16%[46.1 µM]	-6%
O=C(c1cc2ccccc2cc1O)N1CCN(c2ccccn2)CC1	-6%	u	19%[46.1 µM]	-15	-1%[46.1 µM]	u
